ALOX15 inhib: 15-hLO (ALOX15) enzyme inhibition; P16050; purified 15hLO-1, xylenol orange hydroperoxide absorbance; Potency, µM (series often up to 57.1 µM), for the others: at the highest dose activity change, negative = inhibition, actives largely listed as inhibitors; 1.4% of 74,000 active; note: % is set by controls: 0 for no effect and ±100 for the full control effect; nearly all actives have a fitted effect of over 55% in size
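Quantitative HTS in 25 mM Hepes pH 7.5 containing 0.01% Triton X-100: human 15hLO-1 at 40 nM, arachidonic acid at 50 uM, 6 min turnover. Product quantified via ferrous oxidation/xylenol orange, 573:405 nm absorbance ratio.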
Bst PK mod: modulators of Bacillus stearothermophilus pyruvate kinase | purified pyruvate kinase, luminescence ATP production; ribose 5-phosphate activator present at AC10 | Potency, µM | 1.2% of 51,000 active; in the data active = potency below about 11 µM; inconclusive = mostly about 12 µM to 25 µM;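 the screen sought inhibitors and activators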;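 note: scaled between full activation by ribose 5 phosphate and full inhibition by luteolin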
Tau fil binding: binders of human tau filaments | P10636 | recombinant tau filaments, thioflavin S fluorescence, 15 h; filaments grown with octadecylsulfate alongside compound | Potency, µM (doses to about 57.1 µM), without a hit: top-dose activity change, negative = inhibition | 2% of 71,000 active;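 note: % is set by controls: 0 for no effect and ±100 for the full control effect; actives lower thioflavin S fluorescence by blocking filaments or displacing dye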
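Assay mix: 1 uM His-tagged tau, 30 uM sodium octadecylsulfate, thioflavine S dye in HEPES/NaCl/DTT buffer. Compound is added prior to the inducer. Fluorescence after 15 h at 37 C.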
Luciferase inh: firefly luciferase inhibition. 2.2% of 72,000 active. AID 411. P08659. purified firefly luciferase, luminescence, 8 min. Potency, µM (highest dose often 57.1 µM), without a hit: at the highest dose activity change, negative = inhibition, usual class: inhibitors; note: % is set by controls: 0 for no effect and ±100 for the full control effect; nearly all actives have a fitted effect of over 40% in size
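Inhibition of light generation by firefly luciferase from ATP and luciferin was profiled with concentration-response curves per sample, ATP held at 10 uM within the enzyme's linear range. Plates were read by luminescence after an 8-minute ambient incubation.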
TSHR ag: activates the human thyroid stimulating hormone receptor | P16473 | HEK293-CNG-TSHR cells (CNG channel as cAMP sensor), membrane potential dye, cAMP | Potency, µM (doses to about 57.1 µM), inactives show at the top dose activation, actives largely listed as activators | 0.48% of 73,000 active | AID 926; active = well fitted activation curve with a large enough effect in the main read-out, with a control signal flat, not every such curve was filed as active; inconclusive = small, poorly fitted or top-dose-only effect, or a change in a side signal; inactive = no such curve, though single readings can be large or run the other way; % of control where 0% means no effect;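 note: the control signal comes from parental cells without the receptor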
Target sequence (P16473 whole entry, looked up): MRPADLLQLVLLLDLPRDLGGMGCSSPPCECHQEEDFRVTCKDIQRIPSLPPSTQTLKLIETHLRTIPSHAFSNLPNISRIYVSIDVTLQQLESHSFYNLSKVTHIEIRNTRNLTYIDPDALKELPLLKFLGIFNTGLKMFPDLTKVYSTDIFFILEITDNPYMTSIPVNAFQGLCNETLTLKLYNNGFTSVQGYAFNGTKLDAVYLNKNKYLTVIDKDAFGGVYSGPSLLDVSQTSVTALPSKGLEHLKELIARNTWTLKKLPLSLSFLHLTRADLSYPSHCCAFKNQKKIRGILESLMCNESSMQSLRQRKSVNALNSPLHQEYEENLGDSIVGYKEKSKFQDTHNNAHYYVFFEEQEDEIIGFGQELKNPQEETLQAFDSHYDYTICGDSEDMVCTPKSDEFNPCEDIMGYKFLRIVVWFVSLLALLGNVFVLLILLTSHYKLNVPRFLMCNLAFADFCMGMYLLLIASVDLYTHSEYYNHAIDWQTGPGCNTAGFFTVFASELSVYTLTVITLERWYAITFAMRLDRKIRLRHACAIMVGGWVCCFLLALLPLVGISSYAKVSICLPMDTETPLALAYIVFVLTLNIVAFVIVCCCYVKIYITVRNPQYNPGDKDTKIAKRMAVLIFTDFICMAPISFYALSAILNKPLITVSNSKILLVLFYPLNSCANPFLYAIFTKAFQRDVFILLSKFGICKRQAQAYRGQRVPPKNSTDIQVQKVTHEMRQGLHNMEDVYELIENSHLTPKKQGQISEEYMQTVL
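HEK 293 cells stably expressing TSHR and a modified CNG channel, with CNG-only parental cells as counterscreen, were preloaded 60 min at room temperature with membrane potential dye containing 100 uM RO 20-1724. Compound exposure was 30 min, and depolarization was read as fluorescence at 590 nm.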
HEK293 cAMP ctrl: counter-screen for TSHR agonists: cAMP increase in parental HEK293 | parental HEK293 CNG cAMP sensor, membrane potential fluorescence | Potency, µM (series often up to 57.1 µM), for the others: at the highest dose activation, actives largely listed as activators | 2.5% of 73,000 active | AID 938; note: % of control where 0% means no effect; nearly all actives have a fitted effect of over 55% in size
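Parental HEK 293 cells stably expressing a cAMP-gated CNG channel were loaded with membrane potential dye containing 100 uM RO 20-1724 for 60 min. Compound added for 30 min; depolarization read as fluorescence intensity at 590 nm.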
An asterisk follows results filed as active; i = inactive; ? = inconclusive; / = no result shown; [ ] = another dose, or the depositor's remark. Rows were chosen to be rich in hits. Some 7.8% of all compounds tested hit in one or more screens of this group. Unless noted, calls come from the whole dose curve; as a rule, active = well fitted curve in the direction sought with a large enough effect; inconclusive = small, poorly fitted or top-dose-only effect, or another doubt; inactive = no such curve, though single readings can be large; an effect the other way counts as inactive or inconclusive. Potency is the fitted concentration of half-maximal effect.

SMILES	ALOX15 inhib	Bst PK mod	Tau fil binding	Luciferase inh	TSHR ag	HEK293 cAMP ctrl
CC(C)C[C@@H](CC(=O)N[C@@H](CCC(=O)O)CC(=O)O)NC(=O)[C@@H]1CCCC[C@H]1NC(=O)C[C@@H](NC(=O)C[C@H](Cc1c[nH]c2ccccc12)NC(=O)[C@@H]1CNCC[C@H]1N)C(C)C	/	/	-7%	/	4%	13%
CCn1c2ccccc2c2cc(C3C(C#N)=C(C)NC(C)=C3C#N)ccc21	-12%	>57	25%	0%	18%	5%
O=C(Nc1ccc2c(c1)OCCO2)c1c(F)cccc1F	4%	/	0%	13µM*	2%	6%
O=C1C(Cl)=C(N2CCCCC2)C(=O)N1c1ccccc1Cl	?	/	4%	3%	/	6%
CCCCCn1c(-c2ccco2)nc2nc3ccccc3nc21	?	/	13µM*	-3%	11%	15%
Cc1ccc(-n2c(C)cc(C(=O)COC(=O)c3c(C)noc3C)c2C)cc1	5%	i	6%	25µM*	?	?
O=C(Cn1c(=O)n2ncnc2c2c3c(sc21)CCCC3)c1ccccc1	0%	>57	-3%	1%	?	25µM*
O=c1n(Cc2ccccc2Cl)c2sc3c(c2c2ncnn12)CCCC3	5%	>57	47%	2%	20µM*	28%
COc1cccc(-c2nc(CS(=O)(=O)CC(=O)NCCCN3CCc4ccccc4C3)c(C)o2)c1	-27%	>57	32%	-3%	16%	23%
CCCC(c1nnnn1C1CCCCC1)N1CCN(C2CCCC2)CC1 (stereo not drawn)	10%	>57	-3%	2%	?	16µM*
COC(=O)[C@@]1(Cc2ccc(F)cc2)[C@H]2c3cc(C(=O)N(C)C)n(Cc4ccsc4Br)c3C[C@H]2CN1C(=O)c1ccccc1	/	/	37%	/	?	4µM*
CS(=O)(=O)N1CCC(C(=O)NCCC2=CCCCC2)CC1	6%	>57	-5%	0%	3%	4%
Cc1ccc2c(c1)-c1c(ssc1=S)C(C)(C)N2C(=O)CSc1nncn1C	16µM*	/	7.9µM*	-2%	-34%	-25%
CCOC(=O)N1CCC(n2c(SCC(=O)NCCC3=CCCCC3)nc3ccccc3c2=O)CC1	16µM*	>57	-8%	2%	?	6.3µM*
COc1ccc(OC)c(S(=O)(=O)Nc2ccc(O)c(Sc3ncn[nH]3)c2)c1	13µM*	>57	12%	2%	?	?
CCCCCCOC(=O)C(C#N)c1nc2ccccc2nc1N1CCN(CC)CC1 (stereo not drawn)	-29%	>57	1µM*	3%	?	-60%
CNc1nc2c(c(=O)n(C)c(=O)n2C)n1Cc1ccccc1	3%	>57	4%	2%	1%	5%
N#Cc1cccc(NC(=O)N2CCC3(CC2)CCN(C(=O)c2csnn2)CC3)c1	4%	/	-12%	1%[11.4 µM]	?	?
NC(=O)CSc1nc2sc3c(c2c2ncnn12)CCCC3	0%	1.3*	3%	-2%	22%	2%
O=C(CN1C(=O)c2cccc3cccc1c23)Nc1ccc2c(c1)OCO2	-20%	1.9*	94%	1%	0%	-1%
CC1CCCCN1c1nc(-c2ccncc2)nc2ccccc12 (stereo not drawn)	?	>11	20%	1%	?	25µM*
CC12C=C(/C=C/c3ccc(C(F)(F)F)cc3)C(C)(C1)C(c1ccc(C(F)(F)F)cc1)CC2=O (stereo not drawn)	-2%[11.4 µM]	/	/	/	6%[11.4 µM]	0%[11.4 µM]
COc1cccc2sc(Nc3nc(-c4ccccn4)cs3)nc12	7%	/	128%	?	-10%	10%
N#Cc1c(N)n[nH]c1-c1cc2c([nH]1)CCCC2	-28%	6.3*	-2%	-5%	?	-32%
c1cncc(CNc2ncnc3ccc(-c4ccoc4)cc23)c1	-15%	/	-11%	-3%[2.29 µM]	2%	-2%
SMILES	ALOX15 inhib	Bst PK mod	Tau fil binding	Luciferase inh	TSHR ag	HEK293 cAMP ctrl
COc1ccc(S(=O)(=O)Nc2ccccc2C(=O)NC(C)C)cc1OC	-3%[11.4 µM]	/	8%[11.4 µM]	0%	2%[11.4 µM]	-3%[11.4 µM]
N#Cc1ccc(N2CCN(C(=O)c3cccc(F)c3)CC2)c(F)c1	-7%	/	-2%	0%	1%	0%
CCc1nc2scc(-c3ccccc3)c2c(=O)n1N	20µM*	?	3%	-2%	6%	-13%
CCN1C(=S)SC(=O)C1=C1C=C(C)N(Cc2ccco2)C(C)=C1	-11%	/	59%	10µM*	-21%	-11%
C=COCCn1c(-c2nonc2N)nc2ccccc21	2%	/	8%	1%	?	25µM*
Cc1cc(C)n2nc3nc(N4CCCCC4)nc(-c4ccco4)c3c2n1	16µM*	>57	20µM*	0%	-12%	5%
CCN1CCN(c2nc3ccccc3nc2C(C#N)C(=O)OCc2ccccc2)CC1 (stereo not drawn)	-10%	>57	1.3µM*	0%	?	-68%
COc1ccc(-c2coc3ccc(O[C@@H]4O[C@@H](COC(C)=O)[C@@H](OC(C)=O)[C@@H](OC(C)=O)[C@H]4OC(C)=O)cc3c2=O)cc1	/	/	?	0%[11.4 µM]	2%	3%
Cc1nc(NCc2ccccn2)c2ccccc2n1	2%	>57	25%	-5%	?	?
COc1ccc(-c2nc3cnc(N4CCOCC4)nc3n(-c3ccccc3)c2=O)cc1	-2%	/	121%	0%[11.4 µM]	?	?
COc1ccc(C2=CC(c3c(C)nn(-c4ccccc4)c3Cl)n3nnnc3N2)cc1OC (stereo not drawn)	?	>57	337%	1%	?	18%
O=c1c2c3nc4ccccc4nc3n(/N=C/c3ccco3)c2ncn1CCC1=CCCCC1	-20%	/	7.9µM*	0%	1%	-5%
Fc1ccc(-c2nnc(-c3ccc(Cl)cc3Cl)o2)cc1	2%	/	132%	1.3µM*	14%	14%
CCOC(=O)c1c(NC(=O)Cc2cccs2)sc(C)c1C	-26%	/	-20%	2%	?	25µM*
COc1ccccc1C(c1nnnn1CCc1ccccc1)N1CCN(c2ccccc2)CC1 (stereo not drawn)	0%	>57	0%	3%	?	?
COc1ccc(Oc2ncc3nc(-c4ccccc4)c(=O)n(Cc4cccs4)c3n2)cc1	3%	/	?	0%[11.4 µM]	?	?
CC(C)C(=O)Nc1cccc(-c2cn3ccsc3n2)c1	-11%	/	-5%	?	-2%	-16%
O=c1c(-c2ccc(O)cc2)coc2cc(O)cc(O)c12	?	/	?	0%	?	-15%
N#Cc1nc(Cc2cccc3ccccc23)oc1NCCN1CCCCC1	29%	6.3*	26%	7.9µM*	-7%	-6%
O=c1c2cnn(-c3ccccc3Cl)c2ncn1Cc1cccnc1	4%	>57	-7%	3%	-4%	7%
CCCn1c(-c2ccc(F)cc2)nc2c(NC(C)CN(C)C)nc(C)nc21 (stereo not drawn)	6%	/	-8%	/	?	?
COc1ccccc1CNc1ncncc1-c1ccoc1	10µM*	/	-8%	-2%[2.29 µM]	8%	-1%

Screening results deposited in PubChem BioAssay by National Center for Advancing Translational Sciences (NCATS).
